Test results from PubChem BioAssay.
For some assays here: Potency and affinity values are given separately. Active and inactive are the calls of the source.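 The calls were made as follows, unless noted: active = calcium signal cut by more than 3 SD below the full-agonist control yet still positive, in both repeats and the earlier primary screen; inactive = the rest.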

Columns and labels:
[1] = test system: TRPC4 beta (transient receptor potential cation channel C4), mouse; assay: activators of mouse TRPC4 channel, confirmation, cell-based, Fluo4 calcium, HEK293 TRPC4beta/mu-opioid, duplicates, 10 µM (AID 2426;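 active = fluorescence ratio normalized to control raised more than 50% in primary screen plus both repeat runs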); details: Fluo4 calcium fluorescence, at 10 µM; stronger effect = higher value
[2] = test system: transient receptor potential cation channel C4 beta (TRPC4), mouse; assay: activators of mouse TRPC4 channel, confirmation, cell-based, second round, Fluo4, HEK293 TRPC4beta/mu-opioid, 1 µM (AID 2461;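 active = primary screen active and over 50% activation in each of two duplicate runs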); details: Fluo4 calcium fluorescence, at 1 µM; stronger effect = higher value
[3] = test system: TRPC4 (transient receptor potential cation channel C4 beta), mouse; assay: positive allosteric modulators of mouse TRPC4, confirmation, cell-based, second round, Fluo-4, HEK293 TRPC4beta/mu-opioid, 1 µM (AID 2554;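 active = primary screen hit whose fluorescence ratio, in both repeats, exceeds the weak agonist control mean by 3 SD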); details: DAMGO EC20, Fluo-4 calcium flux, at 1 µM; stronger effect = higher value
[4] = test system: TRPC4 beta (transient receptor potential cation channel C4), mouse; assay: positive allosteric modulators of mouse TRPC4, confirmation, cell-based, Fluo-4, HEK293 TRPC4beta/mu-opioid (AID 2555;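 active = primary screen hit whose calcium fluorescence ratio, in both repeats, exceeds the weak agonist control mean by 3 SD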); details: DAMGO EC20, Fluo-4 calcium flux, at 10 µM; stronger effect = higher value
[5] = target: Short transient receptor potential channel 4 (Mus musculus) (UniProt Q9QUQ5); assay: inhibitors of mouse TRPC4 channel, confirmation, cell-based, Fluo4, HEK293 TRPC4beta/mu-opioid (AID 2636); details: DAMGO, Fluo4 calcium flux, at 10 µM; stronger effect = higher value
Short transient receptor potential channel 4 (Mus musculus), sequence (Q9QUQ5 whole entry, looked up): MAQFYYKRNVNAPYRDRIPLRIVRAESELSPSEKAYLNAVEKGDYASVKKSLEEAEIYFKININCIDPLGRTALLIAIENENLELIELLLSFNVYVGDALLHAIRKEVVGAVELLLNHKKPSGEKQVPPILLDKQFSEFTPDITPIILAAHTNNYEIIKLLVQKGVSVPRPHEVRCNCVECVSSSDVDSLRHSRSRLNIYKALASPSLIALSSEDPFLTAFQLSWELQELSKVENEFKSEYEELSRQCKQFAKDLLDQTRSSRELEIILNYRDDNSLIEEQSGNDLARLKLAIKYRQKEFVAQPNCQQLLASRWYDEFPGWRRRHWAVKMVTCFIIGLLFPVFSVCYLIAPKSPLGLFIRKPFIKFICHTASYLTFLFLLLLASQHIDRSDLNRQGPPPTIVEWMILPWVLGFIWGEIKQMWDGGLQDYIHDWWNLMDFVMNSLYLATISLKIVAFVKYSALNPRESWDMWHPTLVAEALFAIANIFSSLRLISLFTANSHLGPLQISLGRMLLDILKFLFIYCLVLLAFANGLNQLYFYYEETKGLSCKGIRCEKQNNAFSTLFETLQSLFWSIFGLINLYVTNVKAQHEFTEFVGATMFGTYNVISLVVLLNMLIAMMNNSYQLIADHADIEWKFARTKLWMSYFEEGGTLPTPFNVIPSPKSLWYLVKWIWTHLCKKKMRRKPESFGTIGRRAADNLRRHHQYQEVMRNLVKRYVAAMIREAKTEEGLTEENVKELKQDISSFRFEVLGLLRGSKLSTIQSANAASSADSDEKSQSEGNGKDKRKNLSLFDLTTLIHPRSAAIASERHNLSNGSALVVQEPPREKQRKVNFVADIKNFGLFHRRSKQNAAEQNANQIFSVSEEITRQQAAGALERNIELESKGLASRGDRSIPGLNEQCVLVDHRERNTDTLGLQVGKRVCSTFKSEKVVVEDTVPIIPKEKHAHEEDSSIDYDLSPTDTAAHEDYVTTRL

[6] = target: Short transient receptor potential channel 4 (Mus musculus) (UniProt Q9QUQ5); assay: inhibitors of mouse TRPC4 channel, confirmation, cell-based, second round, Fluo4, HEK293 TRPC4beta/mu-opioid, 1 µM (AID 2637;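 active = calcium signal ratio cut to more than 3 SD under the fully stimulated control mean yet still positive, in both repeats and the primary screen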;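 as to inhibition: percent of integrated ratio relative to wells lacking test compound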); details: Fluo4 calcium flux, DAMGO, at 1 µM; stronger effect = higher value
[7] = target: Short transient receptor potential channel 4 (Mus musculus) (UniProt Q9QUQ5); assay: mouse TRPC4 channel activators, dose response, cell-based, HEK293 TRPC4/mu-opioid, Fluo-4 calcium (AID 434937;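 active = primary screen activator hit with a dose response curve and TRPC4 channel activation at any tested dose; inactive = no activation, no dose response, or not a primary hit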)
[8] = target: Short transient receptor potential channel 4 (Mus musculus) (UniProt Q9QUQ5); assay: TRPC4 positive allosteric modulators, dose response, cell-based, HEK293 TRPC4/mu-opioid, Fluo-4 calcium, EC20 DAMGO (AID 434941;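 active = earlier screen potentiator hit that boosts the TRPC4 ion channel at some dose, with a dose response; inactive = no potentiation, no dose response, or not a prior hit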;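 also: calcium entry triggered by an EC20 dose of DAMGO at the co-expressed mu-opioid receptor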)
[9] = target: Short transient receptor potential channel 6 (Mus musculus) (UniProt Q61143); assay: inhibition of mouse TRPC6 channel, confirmation, selectivity assay for TRPC4 inhibitor project, cell-based, HEK293, membrane potential dye, duplicate (AID 434948;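 active = active in primary screen and both duplicates, each dropping signal beyond three positive-control SD with fluorescence still positive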); details: HEK293 TRPC6, membrane potential dye fluorescence, at 10 µM, stimulated with maximal-effect acetylcholine; stronger effect = higher value
Short transient receptor potential channel 6 (Mus musculus), sequence (Q61143 whole entry, looked up): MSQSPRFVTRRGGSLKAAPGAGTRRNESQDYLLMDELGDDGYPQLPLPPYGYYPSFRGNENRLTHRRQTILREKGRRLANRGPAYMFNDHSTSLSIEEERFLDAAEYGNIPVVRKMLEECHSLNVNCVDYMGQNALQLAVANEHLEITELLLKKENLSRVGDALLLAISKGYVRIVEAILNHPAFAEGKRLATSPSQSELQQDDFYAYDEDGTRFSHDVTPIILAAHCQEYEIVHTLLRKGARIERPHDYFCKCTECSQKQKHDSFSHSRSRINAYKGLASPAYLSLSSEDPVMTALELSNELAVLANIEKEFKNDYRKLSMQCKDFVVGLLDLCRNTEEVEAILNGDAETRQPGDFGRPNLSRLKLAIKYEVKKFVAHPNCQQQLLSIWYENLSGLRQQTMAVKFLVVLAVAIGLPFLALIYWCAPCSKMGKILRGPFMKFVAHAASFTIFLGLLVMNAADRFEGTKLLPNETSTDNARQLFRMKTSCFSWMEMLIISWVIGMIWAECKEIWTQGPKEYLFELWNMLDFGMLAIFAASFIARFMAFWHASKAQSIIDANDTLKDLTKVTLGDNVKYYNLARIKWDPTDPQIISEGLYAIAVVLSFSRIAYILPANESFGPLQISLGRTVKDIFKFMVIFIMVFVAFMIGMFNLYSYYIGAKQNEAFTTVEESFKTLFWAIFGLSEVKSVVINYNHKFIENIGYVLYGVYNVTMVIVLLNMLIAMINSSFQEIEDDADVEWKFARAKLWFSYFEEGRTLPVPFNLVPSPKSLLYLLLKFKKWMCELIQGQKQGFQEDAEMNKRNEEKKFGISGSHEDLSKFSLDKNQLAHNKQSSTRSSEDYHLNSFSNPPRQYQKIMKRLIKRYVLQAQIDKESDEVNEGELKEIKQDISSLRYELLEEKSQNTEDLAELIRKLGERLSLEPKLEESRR

[10] = target: Short transient receptor potential channel 6 (Mus musculus) (UniProt Q61143); assay: activation of mouse TRPC6 channel, confirmation, selectivity assay for TRPC4 activator project, cell-based, HEK293, membrane potential dye, duplicate (AID 434950;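 active = membrane potential signal rise above negative control mean plus 3 SD in both duplicates, also active in the earlier TRPC4 screen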); details: HEK293 TRPC6, membrane potential fluorescence, at 10 µM; stronger effect = higher value
[11] = target: Short transient receptor potential channel 6 (Mus musculus) (UniProt Q61143); assay: TRPC6 potentiation by TRPC4 potentiator hits, confirmation, selectivity assay for TRPC4 potentiator project, HEK293 cells, membrane potential dye, duplicate (AID 434952;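 active = compound raising the membrane signal above positive-control mean plus 3 SD in both repeats, and a primary screen hit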); details: HEK293 TRPC6, membrane potential dye fluorescence, at 10 µM, maximal acetylcholine added after compound; stronger effect = higher value
[12] = target: Short transient receptor potential channel 4 (Mus musculus) (UniProt Q9QUQ5); assay: calcium flux activators in TRPC4/5HT1a cells, counter-screen for TRPC4 activator project, cell-based, second counter screen, HEK293 TRPC4/5HT1a, Fluo-4 (AID 434977;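 active = calcium signal rise above buffer-control mean plus 5 SD in both duplicates, and also a hit in the primary screen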); details: Fluo-4 calcium flux, at 10 µM; stronger effect = higher value
[13] = calcium flux inhibitors in TRPC4/5HT1a cells, confirmation, counter-screen for TRPC4 inhibitor project, cell-based, second counter screen, HEK293 TRPC4/5HT1a, Fluo-4 (AID 434978;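 active = primary screen active whose calcium signal fell more than 3 SD beyond the full-serotonin control mean in both duplicate plates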;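 as to outcome: serotonin given first at submaximal then at maximal dose after compound preincubation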); details: Fluo-4 calcium flux, at 10 µM, serotonin added to trigger calcium flux; stronger effect = higher value
[14] = test system: TRPC4 (mouse), co-expressed with 5HT1a in HEK293; assay: calcium flux potentiators in TRPC4/5HT1a cells, confirmation, counter-screen for TRPC4 potentiator project, cell-based, second counter screen, HEK293 TRPC4/5HT1a, Fluo-4 (AID 434979;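 active = signal rise over 3 SD above mean of control wells given weak agonist, in both repeats and first screen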); details: Fluo-4 calcium flux, at 10 µM, serotonin added at its EC20 dose; stronger effect = higher value
[15] = calcium flux activation in mu-opioid HEK293 cells, confirmation, counter-screen for TRPC4 activator project, cell-based, HEK293 mu-opioid receptor line (AID 449723;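 active = hit in primary screen, with calcium signal over 5 SD above buffer well mean in both duplicates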;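 also: counter screen cells carry the mu-opioid receptor alone and lack TRPC4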); details: Fluo-4 calcium fluorescence, at 10 µM; stronger effect = higher value
[16] = calcium flux enhancement in mu-opioid HEK293 cells, confirmation, counter-screen for TRPC4 allosteric potentiator project, cell-based, HEK293 mu-opioid receptor line (AID 449724;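 active = calcium signal rise more than 3 SD above the low-dose agonist control mean, in both duplicate plates and the primary screen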); details: Fluo-4 calcium flux, at 10 µM, compound added before EC20 DAMGO stimulus; stronger effect = higher value

Structure (SMILES)	outcome [1]	outcome [2]	outcome [3]	outcome [4]	inhibition [5]	inhibition [6]	outcome [7]	outcome [8]	inhibition [9]	outcome [10]	outcome [11]	outcome [12]	inhibition [13]	outcome [14]	outcome [15]	outcome [16]	outcome [6]	outcome [9]	outcome [13]
C=CCNc1nc(N2CCCC2)nc2ccccc12	inactive	inactive	inactive	inactive	98% (active)	74% (active)	inactive	inactive	37.5% (active)	inactive	inactive	inactive	19.9% (active)	inactive	inactive	inactive	–	–	–
Nc1cc(C(F)(F)F)ccc1Nc1ccccc1	inactive	inactive	inactive	inactive	90% (active)	–	inactive	inactive	–	inactive	inactive	inactive	27.6% (active)	inactive	inactive	inactive	inactive	inactive	–
CCCCC[n+]1cccc2c3ccccc3ccc21	inactive	inactive	inactive	inactive	93% (active)	–	inactive	inactive	29% (active)	inactive	inactive	inactive	28.4% (active)	inactive	inactive	inactive	inactive	–	–
Cc1cc(N/N=C/c2ccccc2F)c2ccccc2n1	inactive	inactive	inactive	inactive	97% (active)	67% (active)	inactive	inactive	–	inactive	inactive	inactive	13.1% (active)	inactive	inactive	inactive	–	inactive	–
O=C(Nc1cccc(Cl)c1)N1CCN2C(=O)c3ccccc3C12c1ccccc1 (centres undefined)	inactive	inactive	inactive	inactive	69% (active)	–	inactive	inactive	–	inactive	inactive	inactive	–	inactive	inactive	inactive	inactive	inactive	inactive
Cc1nc2scc(-c3ccccc3)c2c(=O)n1N=C1C=CC(=O)C=C1	inactive	inactive	inactive	inactive	69% (active)	–	inactive	inactive	–	inactive	inactive	inactive	21% (active)	inactive	inactive	inactive	inactive	inactive	–
CCc1ccccc1NC(=S)N(CCCN(C)C)Cc1cc2cc3c(cc2[nH]c1=O)OCO3	inactive	inactive	inactive	inactive	94% (active)	92% (active)	inactive	inactive	–	inactive	inactive	inactive	19.9% (active)	inactive	inactive	inactive	–	inactive	–
c1ccc(-c2ccccc2OCCOCCN2CCCCC2)cc1	inactive	inactive	inactive	inactive	94% (active)	44% (active)	inactive	inactive	–	inactive	inactive	inactive	33.7% (active)	inactive	inactive	inactive	–	inactive	–
CCCCn1c(SCC(=O)OCC)nc2c(sc(=S)n2-c2ccccc2OC)c1=O	inactive	inactive	inactive	inactive	94% (active)	–	inactive	inactive	–	inactive	inactive	inactive	14% (active)	inactive	inactive	inactive	inactive	inactive	–
CCOCCCNCc1cc(Br)ccc1OCc1ccccc1	inactive	inactive	inactive	inactive	94% (active)	49% (active)	inactive	inactive	28% (active)	inactive	inactive	inactive	16.2% (active)	inactive	inactive	inactive	–	–	–
COc1ccc(CN2CCN(Cc3ccccc3F)CC2)c(OC)c1	inactive	inactive	inactive	inactive	89% (active)	–	inactive	inactive	–	inactive	inactive	inactive	30.4% (active)	inactive	inactive	inactive	inactive	inactive	–
CCOC(=O)CSc1nc2c(sc(=S)n2-c2ccccc2OC)c(=O)n1-c1ccccc1OC	inactive	inactive	inactive	inactive	71% (active)	38% (active)	inactive	inactive	–	inactive	inactive	inactive	31.3% (active)	inactive	inactive	inactive	–	inactive	–
COc1cccc(C(=O)C2CCCN(Cc3cccn3-c3ccccn3)C2)c1 (centres undefined)	inactive	inactive	inactive	inactive	44% (active)	–	inactive	inactive	38% (active)	inactive	inactive	inactive	35.6% (active)	inactive	inactive	inactive	inactive	–	–
Cc1nn(-c2nc3ccccc3n2Cc2ccccc2)c2c1C(=O)CC(C)(C)C2	inactive	inactive	inactive	inactive	72% (active)	–	inactive	inactive	–	inactive	inactive	inactive	13.5% (active)	inactive	inactive	inactive	inactive	inactive	–
